Data from ChEMBL document CHEMBL1961873, “Compounds: GSK PKIS; Assays: Nanosyn kinase panel” (2012).
Several values for one entry are separate records, joined by “and”; a condition that tells them apart may be missing. Equal values may be shown once.

Biological target: Tyrosine-protein kinase JAK2 (Homo sapiens) (UniProt O60674);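 further: mean JAK2 inhibition from the GSK PKIS screen, compounds tested at 1 µM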
Settings: at 1 µM

Tyrosine-protein kinase JAK2 (Homo sapiens), sequence (O60674 whole entry): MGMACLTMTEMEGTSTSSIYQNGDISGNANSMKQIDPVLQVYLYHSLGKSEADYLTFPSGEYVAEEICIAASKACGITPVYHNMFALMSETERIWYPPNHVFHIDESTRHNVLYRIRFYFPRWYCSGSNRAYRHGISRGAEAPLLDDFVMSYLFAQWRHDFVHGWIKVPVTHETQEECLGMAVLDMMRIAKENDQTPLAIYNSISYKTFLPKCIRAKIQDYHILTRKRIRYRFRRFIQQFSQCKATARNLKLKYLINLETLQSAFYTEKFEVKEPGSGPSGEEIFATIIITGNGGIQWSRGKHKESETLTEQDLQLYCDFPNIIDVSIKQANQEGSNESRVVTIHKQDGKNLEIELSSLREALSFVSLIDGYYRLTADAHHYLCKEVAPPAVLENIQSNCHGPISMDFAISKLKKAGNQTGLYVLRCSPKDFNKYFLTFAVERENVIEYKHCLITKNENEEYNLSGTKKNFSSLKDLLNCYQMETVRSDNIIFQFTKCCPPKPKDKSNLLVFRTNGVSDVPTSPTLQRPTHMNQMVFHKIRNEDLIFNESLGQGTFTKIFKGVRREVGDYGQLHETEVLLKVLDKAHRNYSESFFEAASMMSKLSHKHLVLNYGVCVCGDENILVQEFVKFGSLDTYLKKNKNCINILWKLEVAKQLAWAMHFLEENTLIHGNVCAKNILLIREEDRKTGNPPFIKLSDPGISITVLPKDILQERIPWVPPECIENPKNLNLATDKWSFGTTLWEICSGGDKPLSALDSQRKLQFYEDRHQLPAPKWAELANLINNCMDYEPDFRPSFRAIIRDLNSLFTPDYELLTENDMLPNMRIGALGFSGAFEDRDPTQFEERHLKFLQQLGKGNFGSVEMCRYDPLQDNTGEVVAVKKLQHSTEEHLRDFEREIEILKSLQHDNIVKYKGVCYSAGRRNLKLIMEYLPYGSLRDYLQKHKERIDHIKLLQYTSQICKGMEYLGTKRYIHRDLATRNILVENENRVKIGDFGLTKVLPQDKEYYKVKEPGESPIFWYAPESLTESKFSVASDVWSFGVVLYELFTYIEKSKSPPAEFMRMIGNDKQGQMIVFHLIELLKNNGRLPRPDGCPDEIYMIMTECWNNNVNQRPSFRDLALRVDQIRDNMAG

SMILES | inhibition
COC(=O)Nc1nc2cc(Oc3ccc(NC(=O)Nc4ccccc4)cc3)ccc2[nH]1 | 1.12%
CN1CCC(n2cnc(-c3ccc(F)cc3)c2-c2ccnc(NCCO)n2)CC1 | 1.42%
CC1=C(C(=O)Nc2ccc3[nH]ncc3c2)C(c2ccc(F)cc2)N=C(c2ccc(C(F)(F)F)nc2)N1 (stereo unspecified) | 2.08%
NS(=O)(=O)c1cccc(N/C=C2\C(=O)Nc3ccccc32)c1 | 2.13%
O=C(O[C@H]1CN[C@H](C#Cc2cc3ncnc(Nc4ccc5c(ccn5Cc5cc(F)ccc5F)c4)c3s2)C1)N1CCOCC1 | 1.6%
CC1(C)CC(n2cnc(-c3ccc(F)cc3)c2-c2ccnc(N)n2)CC(C)(C)N1 | -0.41%
c1ccc(-c2n[nH]cc2-c2ccnc(-c3ccc(OCCn4ccnc4)cc3)c2)nc1 | 3.12%
CCN1CCC(C(=O)Nc2n[nH]c3nnc(-c4cccc(F)c4F)cc23)CC1 | -0.03%
CS(=O)(=O)CCNCc1ccoc1-c1ccc2ncnc(Nc3ccc(OCc4ccccc4)cc3)c2c1 | -0.95%
COc1cc2c(cc1Nc1nc(Nc3cccc(F)c3C(N)=O)c3cc[nH]c3n1)N(C(=O)CN1CCN(C(C)C)CC1)CC2 | 2.21%
O=C(Nc1n[nH]c2nnc(-c3cccnc3)cc12)C1CC1 | 0.3%
COc1cccc(-n2ncc3c(N/N=C/c4ccc(C(=O)NCCN(C)C)cc4)ncnc32)c1 | 14.1%
CN1CCC(C(=O)Nc2n[nH]c3nc(-c4ccc(O)cc4)c(Br)cc23)CC1 | 1.49% and 1.42%
O=C(O[C@H]1CN[C@H](C#Cc2cc3ncnc(Nc4ccc5c(cnn5Cc5ccccc5)c4)c3s2)C1)N1CCOCC1 | -1.59%

Biological target: T1, Tyrosine-protein kinase JAK3 (Homo sapiens) (UniProt P52333)
T1 sequence (whole entry): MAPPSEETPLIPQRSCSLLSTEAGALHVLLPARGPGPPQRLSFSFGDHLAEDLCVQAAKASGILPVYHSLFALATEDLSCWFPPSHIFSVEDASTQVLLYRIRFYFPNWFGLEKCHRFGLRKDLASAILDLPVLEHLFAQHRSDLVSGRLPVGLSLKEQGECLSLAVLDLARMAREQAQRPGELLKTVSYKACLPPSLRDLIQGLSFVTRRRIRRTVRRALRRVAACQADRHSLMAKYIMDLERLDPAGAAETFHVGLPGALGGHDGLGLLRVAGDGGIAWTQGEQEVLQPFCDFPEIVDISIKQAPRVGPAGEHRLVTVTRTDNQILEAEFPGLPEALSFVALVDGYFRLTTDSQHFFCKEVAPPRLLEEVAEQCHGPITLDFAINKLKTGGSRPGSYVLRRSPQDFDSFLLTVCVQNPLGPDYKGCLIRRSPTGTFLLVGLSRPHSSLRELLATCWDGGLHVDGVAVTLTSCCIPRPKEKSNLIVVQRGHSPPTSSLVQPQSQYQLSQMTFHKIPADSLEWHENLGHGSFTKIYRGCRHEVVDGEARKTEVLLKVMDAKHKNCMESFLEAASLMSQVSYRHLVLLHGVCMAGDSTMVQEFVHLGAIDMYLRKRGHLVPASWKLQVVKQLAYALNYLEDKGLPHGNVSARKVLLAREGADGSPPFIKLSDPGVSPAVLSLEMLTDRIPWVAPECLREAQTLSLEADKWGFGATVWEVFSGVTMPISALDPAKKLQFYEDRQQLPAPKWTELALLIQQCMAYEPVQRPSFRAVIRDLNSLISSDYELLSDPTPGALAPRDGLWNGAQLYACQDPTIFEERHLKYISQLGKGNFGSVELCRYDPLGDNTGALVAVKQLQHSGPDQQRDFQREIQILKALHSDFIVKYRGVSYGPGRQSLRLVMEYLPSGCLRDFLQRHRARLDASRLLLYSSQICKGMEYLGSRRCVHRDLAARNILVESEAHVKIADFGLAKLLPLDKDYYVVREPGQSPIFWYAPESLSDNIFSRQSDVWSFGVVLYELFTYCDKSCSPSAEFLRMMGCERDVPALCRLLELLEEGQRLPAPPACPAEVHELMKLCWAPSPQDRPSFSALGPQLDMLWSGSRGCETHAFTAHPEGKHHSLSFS
Settings: at 0.1 µM

SMILES | inhibition
CN1CCN(Cc2ccc(-c3cc4ncnc(Nc5ccc(OCc6cccc(F)c6)c(Cl)c5)c4s3)o2)CC1 | -2.47% and -0.74%
Cc1nnc(-c2cccc(-c3ccc(C(=O)NCC4CC4)cc3)c2)o1 | -1.21%
CCn1c(-c2nonc2N)nc2cncc(C(=O)NCCNC)c21 | -3.8%
COc1c(C(N)=O)cc(-c2ccc(Cl)cc2)cc1-c1ccc(S(N)(=O)=O)cc1 | 0.08%
COc1cc(N2CCN(C(C)C)CC2)ccc1Nc1nc(Nc2cccc3ncccc23)c2cc[nH]c2n1 | 1.35%
CS(=O)(=O)CCNCc1ccc(-c2ccc3ncnc(Nc4ccc(OCc5ccccc5)cc4)c3c2)o1 | -2%
Cc1c2ccc(N(C)c3ccnc(Nc4cccc(S(N)(=O)=O)c4)n3)cc2nn1C | -4.75%
N#Cc1cccc(Nc2ncc(-c3ccccc3)o2)c1 | -1.06%
FC(F)(F)CNc1nccc(-c2cnn3ncccc23)n1 | -1.54%
c1cnn2ncc(-c3ccnc(NCCCN4CCOCC4)n3)c2c1 | -1.85%
Cc1cc(O)cc(C)c1/C=C/c1cncc(C(N)=O)c1 | -0.77%
NC(=O)c1ccc2c(-c3ccnc(NCCCO)n3)c(-c3ccc(F)cc3)nn2c1 | -1.31%
Fc1cccc(COc2ccc(Nc3ncncc3C#Cc3ccccc3)cc2Cl)c1 | -1.12%
CCCNc1cccc(-n2ncc3c(N/N=C/c4ccncc4)ncnc32)c1 | -1.09%
COc1cccc(Nc2nccc(-c3cnn4ncccc34)n2)c1 | 2.03%
Cc1cc(O)cc(C)c1/C=C/c1cncc(C(=O)OC(C)(C)C)c1 | 0.72%

SMILES | inhibition
CS(=O)(=O)Nc1ccc(-c2ccc3c(NC(=O)C4CC4)n[nH]c3c2)cc1 | -0.85%
COC(=O)Nc1nc2cc(Oc3ccc(NC(=O)Nc4ccccc4)cc3)ccc2[nH]1 | -1.68%
CN1CCC(n2cnc(-c3ccc(F)cc3)c2-c2ccnc(NCCO)n2)CC1 | -2.19%
CC1=C(C(=O)Nc2ccc3[nH]ncc3c2)C(c2ccc(F)cc2)N=C(c2ccc(C(F)(F)F)nc2)N1 (stereo unspecified) | 0.58%
NS(=O)(=O)c1cccc(N/C=C2\C(=O)Nc3ccccc32)c1 | -2%
O=C(O[C@H]1CN[C@H](C#Cc2cc3ncnc(Nc4ccc5c(ccn5Cc5cc(F)ccc5F)c4)c3s2)C1)N1CCOCC1 | -1.37%
CC1(C)CC(n2cnc(-c3ccc(F)cc3)c2-c2ccnc(N)n2)CC(C)(C)N1 | -0.01%
c1ccc(-c2n[nH]cc2-c2ccnc(-c3ccc(OCCn4ccnc4)cc3)c2)nc1 | -0.46%
CCN1CCC(C(=O)Nc2n[nH]c3nnc(-c4cccc(F)c4F)cc23)CC1 | 0.12%
CS(=O)(=O)CCNCc1ccoc1-c1ccc2ncnc(Nc3ccc(OCc4ccccc4)cc3)c2c1 | -0.19%
COc1cc2c(cc1Nc1nc(Nc3cccc(F)c3C(N)=O)c3cc[nH]c3n1)N(C(=O)CN1CCN(C(C)C)CC1)CC2 | 0.64%
O=C(Nc1n[nH]c2nnc(-c3cccnc3)cc12)C1CC1 | -0.15%
COc1cccc(-n2ncc3c(N/N=C/c4ccc(C(=O)NCCN(C)C)cc4)ncnc32)c1 | 0.22%
CN1CCC(C(=O)Nc2n[nH]c3nc(-c4ccc(O)cc4)c(Br)cc23)CC1 | -3.69% and -1.35%
O=C(O[C@H]1CN[C@H](C#Cc2cc3ncnc(Nc4ccc5c(cnn5Cc5ccccc5)c4)c3s2)C1)N1CCOCC1 | -0.78%

Biological target: T1, Tyrosine-protein kinase JAK3 (Homo sapiens)
Settings: at 1 µM

SMILES | inhibition
CN1CCN(Cc2ccc(-c3cc4ncnc(Nc5ccc(OCc6cccc(F)c6)c(Cl)c5)c4s3)o2)CC1 | -1.79% and -0.23%
Cc1nnc(-c2cccc(-c3ccc(C(=O)NCC4CC4)cc3)c2)o1 | 0.46%
CCn1c(-c2nonc2N)nc2cncc(C(=O)NCCNC)c21 | -2.17%
COc1c(C(N)=O)cc(-c2ccc(Cl)cc2)cc1-c1ccc(S(N)(=O)=O)cc1 | -0.75%
COc1cc(N2CCN(C(C)C)CC2)ccc1Nc1nc(Nc2cccc3ncccc23)c2cc[nH]c2n1 | 1.57%
CS(=O)(=O)CCNCc1ccc(-c2ccc3ncnc(Nc4ccc(OCc5ccccc5)cc4)c3c2)o1 | -1.45%
Cc1c2ccc(N(C)c3ccnc(Nc4cccc(S(N)(=O)=O)c4)n3)cc2nn1C | 0.05%
N#Cc1cccc(Nc2ncc(-c3ccccc3)o2)c1 | -0.94%
FC(F)(F)CNc1nccc(-c2cnn3ncccc23)n1 | -1.63%
c1cnn2ncc(-c3ccnc(NCCCN4CCOCC4)n3)c2c1 | -2.75%
Cc1cc(O)cc(C)c1/C=C/c1cncc(C(N)=O)c1 | 1.29%
NC(=O)c1ccc2c(-c3ccnc(NCCCO)n3)c(-c3ccc(F)cc3)nn2c1 | -0.86%
Fc1cccc(COc2ccc(Nc3ncncc3C#Cc3ccccc3)cc2Cl)c1 | 0.1%
CCCNc1cccc(-n2ncc3c(N/N=C/c4ccncc4)ncnc32)c1 | 8.21%
COc1cccc(Nc2nccc(-c3cnn4ncccc34)n2)c1 | 44.2%
Cc1cc(O)cc(C)c1/C=C/c1cncc(C(=O)OC(C)(C)C)c1 | 6.16%

SMILES | inhibition
CS(=O)(=O)Nc1ccc(-c2ccc3c(NC(=O)C4CC4)n[nH]c3c2)cc1 | 1.11%
COC(=O)Nc1nc2cc(Oc3ccc(NC(=O)Nc4ccccc4)cc3)ccc2[nH]1 | -0.28%
CN1CCC(n2cnc(-c3ccc(F)cc3)c2-c2ccnc(NCCO)n2)CC1 | -0.11%
CC1=C(C(=O)Nc2ccc3[nH]ncc3c2)C(c2ccc(F)cc2)N=C(c2ccc(C(F)(F)F)nc2)N1 (stereo unspecified) | 1.34%
NS(=O)(=O)c1cccc(N/C=C2\C(=O)Nc3ccccc32)c1 | 0.9%
O=C(O[C@H]1CN[C@H](C#Cc2cc3ncnc(Nc4ccc5c(ccn5Cc5cc(F)ccc5F)c4)c3s2)C1)N1CCOCC1 | 0.4%
CC1(C)CC(n2cnc(-c3ccc(F)cc3)c2-c2ccnc(N)n2)CC(C)(C)N1 | -0.6%
c1ccc(-c2n[nH]cc2-c2ccnc(-c3ccc(OCCn4ccnc4)cc3)c2)nc1 | 4.76%
CCN1CCC(C(=O)Nc2n[nH]c3nnc(-c4cccc(F)c4F)cc23)CC1 | 1.09%
CS(=O)(=O)CCNCc1ccoc1-c1ccc2ncnc(Nc3ccc(OCc4ccccc4)cc3)c2c1 | 0.82%
COc1cc2c(cc1Nc1nc(Nc3cccc(F)c3C(N)=O)c3cc[nH]c3n1)N(C(=O)CN1CCN(C(C)C)CC1)CC2 | 6.68%
O=C(Nc1n[nH]c2nnc(-c3cccnc3)cc12)C1CC1 | 0.02%
COc1cccc(-n2ncc3c(N/N=C/c4ccc(C(=O)NCCN(C)C)cc4)ncnc32)c1 | 15.4%
CN1CCC(C(=O)Nc2n[nH]c3nc(-c4ccc(O)cc4)c(Br)cc23)CC1 | -2.24% and 0.59%
O=C(O[C@H]1CN[C@H](C#Cc2cc3ncnc(Nc4ccc5c(cnn5Cc5ccccc5)c4)c3s2)C1)N1CCOCC1 | 1.24%
